# A selection: hits, their analogues and other compounds. The true share with any hit is near 27%.
# CYP2C9 activ: increases human cytochrome P450 2C9 activity; P11712; 96,000 tested, 1.4% active; activation factor at 5 µM; AID 1024; recombinant CYP2C9, luciferin-H conversion, luminescence; stronger effect = higher value; factor 1 = untreated enzyme, 0 = blocked;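 active means activation factor of 2 or more for CYP2C9 at a 5 µM dose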;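 further: 0 = sulfaphenazole-blocked wells and 1 = vehicle-only wells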
# CYP2C19 activ: activators of human cytochrome P450 2C19; P33261; recombinant CYP2C19, luciferin-H EGE luminescence; stronger effect = higher value; 0 = fully inhibited enzyme, 1 = untreated enzyme; activation factor at 5 µM; 96,000 tested, under 10 active; AID 1025;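 active means activation factor of at least 2 at 5 µM in the primary screen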;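 further: 0 = wells with 2.5 mM tranylcypromine and 1 = vehicle-only wells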
# sEH act: increases human soluble epoxide hydrolase activity; P34913; purified human sEH enzymatic activity, activator screen; activation, % at 2 µM; 91,000 tested, 0.04% active; in the data active means activation above about 37%
# Target sequence (P34913 whole entry, looked up): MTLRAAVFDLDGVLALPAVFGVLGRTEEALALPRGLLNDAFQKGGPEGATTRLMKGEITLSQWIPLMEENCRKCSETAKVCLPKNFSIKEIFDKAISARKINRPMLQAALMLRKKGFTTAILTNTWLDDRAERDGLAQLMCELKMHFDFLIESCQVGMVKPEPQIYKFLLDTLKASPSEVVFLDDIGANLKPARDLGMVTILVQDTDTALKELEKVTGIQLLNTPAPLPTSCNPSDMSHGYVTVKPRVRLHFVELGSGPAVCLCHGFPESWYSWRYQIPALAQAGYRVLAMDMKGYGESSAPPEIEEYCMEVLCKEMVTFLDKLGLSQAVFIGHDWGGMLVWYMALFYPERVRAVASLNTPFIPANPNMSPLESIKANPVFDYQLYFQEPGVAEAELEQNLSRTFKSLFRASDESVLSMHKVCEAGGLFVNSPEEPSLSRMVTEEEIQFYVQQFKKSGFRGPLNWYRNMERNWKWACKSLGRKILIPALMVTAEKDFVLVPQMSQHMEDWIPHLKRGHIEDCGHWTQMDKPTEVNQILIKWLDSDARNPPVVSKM
# CYP2C9 inhib: inhibitors of human CYP2C9; inhibition, % at 5 µM; CYP2C9 Supersomes, luciferin-H conversion, luminescence; AID 777; 96,000 tested, 20% active; P11712;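 active means blocking of liver enzyme CYP2C9 beyond about 50% at 5 µM, limit read from the data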
# sEH inh: blocks human soluble epoxide hydrolase activity; 91,000 tested, 0.34% active; recombinant human sEH enzymatic activity assay; inhibition, % at 2 µM; in the data active means inhibition above about 80%
# CYP2C19 inhib: inhibitors of human CYP2C19; P33261; CYP2C19 Supersomes, luciferin-H EGE luminescence, 30 min; inhibition, % at 5 µM; 96,000 tested, 21% active; AID 778;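 active means CYP2C19 inhibition above a set limit at 5 µM in the primary screen, cut at about 50% in these data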;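 further: plate controls were negative control wells for no effect and 2.5 mM tranylcypromine positive control for full effect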
# * hit, by the source's call; . = no result shown.
SMILES,CYP2C9 activ,CYP2C19 activ,sEH act,CYP2C9 inhib,sEH inh,CYP2C19 inhib
COc1ccc(CC(C)N2CCN(c3cccc(C(F)(F)F)c3)CC2)cc1OC (stereo not given),0.8,0.8,11,24,-14,23
COc1ccc(N2CCN(C(=O)CCCn3c(=O)[nH]c4cc(Cl)ccc4c3=O)CC2)cc1,0.5,0.7,2,53*,-5,29
CCn1c(SCC(=O)N2CCN(c3ccc(F)cc3)CC2)nc2ccccc2c1=O,0.4,0.4,-10,59*,8,63*
CCOC(=O)c1cc2c(C)n(-c3ccc(C)cc3)c(C)c2ccc1=O,0.4,0.6,4,59*,-5,39
CCc1cccc(CC)c1N(COC)C(=O)Cn1c(C(C)O)nc2ccccc21 (stereo not given),0.9,0.9,-9,6,8,6
COc1ccc(S(=O)(=O)Nc2ccc(O)c3ccccc23)cc1,0.3,0,0,67*,-3,97*
CC1(C(=O)NCc2cccnc2)CCC(=O)N1Cc1cccs1 (stereo not given),0.9,0.5,.,8,.,52*
Cc1nc2ccccc2c2c1C(=O)N(C(C)C)C2=O,1,0.3,6,3,-6,70*
CCn1cc(C(=O)Nc2ccc3c(c2)OCCO3)c2cc(OC)c(OC)cc2c1=O,0.6,0.7,9,42,-7,26
CC1Cc2nc(SCC(N)=O)n(C)c(=O)c2S1 (stereo not given),0.9,1,.,14,.,-4
COc1cc(OC)nc(NC(=O)CSc2nnc(-c3ccccc3)n2C2CCCCC2)n1,.,.,7,.,-7,.
Cc1ccc(S(=O)(=O)N2Cc3ccccc3CC2C(=O)Nc2ccc3c(c2)OCO3)cc1 (stereo not given),0,0,-1,97*,3,98*
Cc1nc(NCCc2ccccc2)c2oc3ccccc3c2n1,0.5,0.7,-39,48,39,31
CCCN1C(=O)/C(=C/c2cc(C)n(C)c2C)SC1=Nc1ccc(OC)cc1,0.9,1.1,16,10,-13,-5
O=C(/C=C/c1cccc2ccccc12)NCCC1=CCCCC1,2.7*,0.8,-58,-169,59,18
COc1ccc(C2CC(c3cccs3)=Nc3ccccc3S2)cc1 (stereo not given),.,.,8,.,-7,.
Cc1ccc2cccc(SCC(=O)NCc3ccco3)c2n1,1.5,0.2,.,-51,.,82*
O=C(Oc1ccc(-n2cnnn2)cc1)c1ccco1,1,0.9,-11,4,11,9
CCc1ccc(-c2cc(C(=O)N3N=C(C(F)F)CC3(O)C(F)F)c3ccccc3n2)cc1 (stereo not given),0.2,0.8,0,78*,1,22
Cc1cc2ncn(-c3ncnc4sc(C)c(C)c34)c2cc1C,0.2,0.1,-1,83*,1,91*
COc1cccc(Sc2ccccc2CN(C)C)c1,0.9,0.3,-1,14,3,72*
CCc1nn(C(C)C(=O)NCCc2ccc(OC)c(OC)c2)c(=O)c2cc3occc3n12 (stereo not given),0.8,1,.,17,.,3
O=C(CSc1nnc(CNC(=O)c2cccs2)o1)Nc1cccc(C(F)(F)F)c1,0.8,0.8,-14,22,18,25
CC1=C(C)NC(=S)SC1,1.1,1.1,2,-9,-2,-6
Nn1c(SCC(=O)Nc2ccccc2)nnc1-c1cccnc1,0.9,0.9,-11,8,10,11
Clc1ccc(-c2nnc(SCc3ccon3)o2)c(Cl)c1,0.4,0,-12,62*,15,97*
CCOCCn1c(COc2ccccc2)nc2ccccc21,0.9,0.5,6,15,-6,51*
Cc1cc(C(=O)CN2C(=O)NC3(CCCCC3)C2=O)c(C)n1Cc1ccc2c(c1)OCO2,0.8,0.9,-17,25,19,15
COc1ccc(-c2nnc(SCC(=O)Nc3cc(F)ccc3C)o2)cc1,1.4,0.5,.,-37,.,54*
CC(OC(=O)c1nn(C)c(=O)c2ccccc12)C(=O)NCc1ccc2c(c1)OCO2 (stereo not given),0.2,0.6,0,78*,-3,38
